The list is not random: actives were taken first. Their share in the collection is about 3%.
OvCa metastasis: blocks SKOV3ip1 adhesion and invasion in omental model. SKOV3ip1-GFP adhesion/invasion on 3D omental model, fluorescence. Potency, µM (series often up to 45.8 µM), without a hit: top-dose activity change, negative = inhibition, most hits filed as inhibitors. 46,000 tested, 0.1% active;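 also: potency is read from the fitted curve at half-maximal effect; plate controls were DMSO wells for no effect and tomatine positive control wells for full effect; nearly all actives have a fitted effect of over 65% in size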
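Adhesion/invasion was scored as fixed GFP-labeled SKOV3ip1 cell counts (488/509 nm), normalized to DMSO and tomatine controls. Cancer cells in serum-free medium, with four compound doses (0.36-46 umol/L), sat 2 hr at RT then 16 hr at 37 C on a 48 hr fibroblast/mesothelial/ECM culture.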
p53null 39C kill: kills p53 null cells at the nonpermissive temperature; H1299 p53-null (neo) cells, 39C, ATPlite viability, 24 h; Potency, µM (series often up to 46.1 µM), inactives show at the highest dose activity, negative = cell killing, actives largely listed as cytotoxic; 55,000 tested, 0.97% active; AID 904;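 also: potency is read from the fitted curve at half-maximal effect; 0% = DMSO only and -100% = full killing by 100 µM tamoxifen; nearly all actives have a fitted effect of over 50% in size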
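Concentration-response (up to 46 uM) was run for 24 h at the nonpermissive 39C on H1299-p53A138V or H1299-neo cells. ATP content was measured with ATPlite luminescence. AC50 values were Hill-modeled after normalizing between DMSO and 100 uM tamoxifen killing.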
p53null 32C tox: selectivity test: cytotoxicity in p53 null cells, permissive temperature; H1299-neo p53 null cells, ATP luminescence, 24 h, 32C; Potency, µM (highest dose often 46.1 µM), for the others: at the top dose activity change, negative = cytotoxicity, usual class: cytotoxic; 55,000 tested, 0.62% active;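 also: potency is read from the fitted curve at half-maximal effect; 0% = DMSO only and -100% = full killing by 100 µM tamoxifen; nearly all actives have a fitted effect of over 55% in size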
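H1299-neo (p53-null) cells, 600/well, were pre-incubated overnight at 37C, then exposed to compounds at up to 46 uM for 24 hr at 32C. Viability was measured as ATP content by luminescence, and AC50 values came from Hill fits.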
mTORC1 inh: mTORC1 pathway inhibition measured by phospho-rpS6 | Tsc2-/- p53-/- MEF, phospho-rpS6 immunofluorescence/PI, 24 h | Potency, µM (highest dose often 38.3 µM), for inactives: at the top dose activity change, negative = inhibition, hits mostly inhibitors | 44,000 tested, 0.78% active;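 also: potency is read from the fitted curve at half-maximal effect; plate controls were DMSO for no effect and rapamycin for full effect; nearly all actives have a fitted effect of over 50% in size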
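Readout is phospho-S6 Alexa 488 signal normalized to PI per well, reported as % active cells with thresholds set from rapamycin (7.5 nM) and DMSO controls. Cells: Tsc2-/-, p53-/- MEFs, 24 hrs compound at 37 C; PI cell number serves as viability.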
S16 F2sN tox: S16 Schwann cell cytotoxicity | S16 Pmp22-F2sN Schwann cells viability, CellTiter-Glo, 24 h | Potency, µM (doses to about 57.5 µM), without a hit: at the top dose activity change, negative = cytotoxicity, hits mostly cytotoxic | 43,000 tested, 0.48% active; also: potency is read from the fitted curve at half-maximal effect; % is scaled to controls: 0 for no effect and ±100 for the full control effect; nearly all actives have a fitted effect of over 65% in size
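Seed 500-1,000 S16 Pmp22-F2sN cells per well in phenol-red-free DMEM with 10% heat-inactivated FBS; pin-add 23 nL compound; incubate 24 h at 37C; add CellTiter-Glo, wait 15 min protected from light; read luminescence.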
PMP22 txn prim: modulators of PMP22 gene transcription in S16 Schwann cells; S16 Pmp22-F2sN Schwann cells, FLuc/NLuc coincidence luminescence, 24 h; 43,000 tested, 2% active; Potency, µM (series often up to 57.5 µM), without a hit: at the top dose activity change, negative = inhibition, actives largely listed as inhibitors; active = clear falling dose curves in both reporters; inconclusive = both reporters move, but less clearly or upward; inactive = either reporter flat; the % is the NLuc reporter signal; also: potency is read from the fitted curve at half-maximal effect; % is scaled to controls: 0 for no effect and ±100 for the full control effect
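qHTS, 1536-well. Cells seeded, compounds added by pin tool, 24 h 37C. Nano-Glo reagent 1 (lysis/FLuc), 10 min RT, read; Stop&Glo, 10 min RT, read NLuc.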
NLuc saturating: inhibits NanoLuc at saturating substrate, PMP22 counter-screen; Secreted NLuc enzyme (filtered S16 cell medium), Nano-Glo luminescence; shares compounds with PMP22 txn prim; 690 tested, 4% active; Potency, µM (series often up to 57.5 µM), without a hit: top-dose activity change, negative = inhibition, hits mostly inhibitors; also: potency is read from the fitted curve at half-maximal effect; % is scaled to controls: 0 for no effect and ±100 for the full control effect
NLuc Km ctr: NanoLuc inhibition at Km substrate, PMP22 artifact check; secreted NLuc enzyme, coelenterazine luminescence, Km conditions; AID 1508639; 690 tested, 5% active; Potency, µM (doses to about 57.5 µM), without a hit: at the top dose activity change, negative = inhibition, hits mostly inhibitors; shares compounds with PMP22 txn prim; also: potency is read from the fitted curve at half-maximal effect; % is scaled to controls: 0 for no effect and ±100 for the full control effect
FLuc counter: counter-screen for PMP22 expression modulators: firefly luciferase inhibition; shares compounds with PMP22 txn prim; purified P. pyralis FLuc, luminescence, 10 min; 690 tested, under 10 active; AID 1508640; Potency, µM (doses to about 57.5 µM), for inactives: at the highest dose activity, negative = inhibition, actives largely listed as inhibitors; also: % of control where 0% means no effect
Target sequence (P08659 whole entry, looked up): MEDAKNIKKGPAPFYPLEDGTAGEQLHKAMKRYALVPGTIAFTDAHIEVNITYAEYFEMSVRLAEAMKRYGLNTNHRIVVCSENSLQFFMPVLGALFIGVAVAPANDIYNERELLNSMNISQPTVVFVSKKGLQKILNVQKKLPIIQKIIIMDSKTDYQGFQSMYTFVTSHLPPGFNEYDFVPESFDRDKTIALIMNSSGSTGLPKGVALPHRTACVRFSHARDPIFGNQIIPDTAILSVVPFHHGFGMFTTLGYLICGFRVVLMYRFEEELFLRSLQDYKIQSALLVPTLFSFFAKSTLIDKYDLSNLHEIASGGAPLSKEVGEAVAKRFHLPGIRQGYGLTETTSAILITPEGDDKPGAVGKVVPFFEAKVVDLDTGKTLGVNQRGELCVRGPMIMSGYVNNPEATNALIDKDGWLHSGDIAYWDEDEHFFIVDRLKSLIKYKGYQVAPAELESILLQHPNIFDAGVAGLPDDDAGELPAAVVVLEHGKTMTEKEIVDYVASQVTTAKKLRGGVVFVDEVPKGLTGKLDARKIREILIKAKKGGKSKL
S16 viab conf: confirmation of cytotoxicity in S16 Pmp22-F2sN Schwann cells (luciferase reporters placed in the Pmp22 gene); S16 Schwann cells viability, CellTiter-Glo ATP luminescence, 24 h; shares compounds with PMP22 txn prim; 690 tested, 7% active; Potency, µM (doses to about 57.5 µM), without a hit: at the top dose activity change, negative = viability loss, most hits filed as cytotoxic; also: potency is read from the fitted curve at half-maximal effect; % is scaled to controls: 0 for no effect and ±100 for the full control effect
PMP22 txn conf: PMP22 transcription modulation, confirmatory; AID 1508646; Potency, µM (titrated, usually from 57.5 µM), without a hit: at the top dose activity change, negative = inhibition, actives largely listed as inhibitors; 690 tested, 22% active; S16 Schwann cells Pmp22-F2sN, dual luciferase, 24 h; shares compounds with PMP22 txn prim; active = clear falling dose curves in both reporters; inconclusive = both reporters move, but less clearly or upward; inactive = either reporter flat; the % is the FLuc reporter signal; also: potency is read from the fitted curve at half-maximal effect
PMP22 prot conf: confirmation of modulators of rat PMP22 protein expression | AID 1508647 | shares compounds with PMP22 txn prim | 95 tested, under 10 active | S16 Schwann cells Pmp22-HiBiT, luminescence, 48 h | Potency, µM (titrated, usually from 27.9 µM), for the others: top-dose activity change, negative = inhibition, most hits filed as inhibitors
Target sequence (P25094 whole entry, looked up): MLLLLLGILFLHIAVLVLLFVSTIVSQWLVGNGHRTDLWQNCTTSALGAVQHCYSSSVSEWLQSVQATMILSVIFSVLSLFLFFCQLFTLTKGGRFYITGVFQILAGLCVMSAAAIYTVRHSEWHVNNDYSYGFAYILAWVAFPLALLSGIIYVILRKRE
* marks the source's active call; other numbers are inactive results; i = inactive; ? = inconclusive; . = no result shown. Unless noted, calls follow the shape of the dose curve; as a rule, active = well fitted curve in the direction sought with a large enough effect; inconclusive = small, poorly fitted or top-dose-only effect, or another doubt; inactive = no such curve, though single readings can be large; an effect the other way counts as inactive or inconclusive.

SMILES	OvCa metastasis	p53null 39C kill	p53null 32C tox	mTORC1 inh	S16 F2sN tox	PMP22 txn prim	NLuc saturating	NLuc Km ctr	FLuc counter	S16 viab conf	PMP22 txn conf	others
CC(C)(C)C(=O)Oc1ccc2c(c1)nc(NC(=O)c1cccc([N+](=O)[O-])c1)n2CCCO	8%	.	.	.	.	.	.	.	.	.	.
CCOc1ccccc1Nc1sc(C(=O)c2ccc(Cl)cc2)c(N)c1C#N	13%	11%	-7%	-3%	1%	15µM*	0%	4%	-2%	1%	-2%
Cc1ccc(CNC(=O)c2ccc(-c3nc(CS(=O)(=O)c4ccc(C)cc4)c(C)o3)cc2)cc1	3%	11%	1%	2%	?	13µM*	-4%	1%	-3%	2%	-32%
CCOC(=O)N1CCN(Cc2nc3cc(NC(=O)CC(C)C)ccc3n2C(C)C)CC1	-1%	?	7%	?	-18%	?	.	.	.	.	.
COCCCNC(=O)c1c(C)nn(-c2ccc(F)cc2)c1-n1cccc1	-10%	-14%	6%	-5%	-5%	4%	.	.	.	.	.
COC(=O)c1c(-c2ccc(Cl)cc2)noc1N1CCN(c2cccc(OC)c2)CC1	-23%	11%	-6%	4%	?	7µM*	?	-5%	4%	5%	12µM*
COc1ccc(CCNC(=O)Cn2c(-c3cccs3)cc3cc(F)ccc32)cc1OC	5%	6%	?	-10%	9%	?	.	.	.	.	.	PMP22 prot conf=?
CC(=O)c1cccc(Nc2nc(-c3ccccc3Cl)nc3ccccc23)c1	i	?	2%	15%	-2%	11µM*	5.4µM*	0.86µM*	-5%	-10%	-27%
Cc1ccc(-n2nc3c(N4CCC(C(=O)NCCC(C)C)CC4)nnc(C)c3c2C)cc1	6%	?	26%	-2%	-27%	6.2µM*	-9%	-3%	1%	-7%	?
COc1cccc(-c2cc(C(=O)Nc3cc(OC)c(OC)c(OC)c3)on2)c1	?	-8%	2%	-1%	?	3.9µM*	?	11µM*	-13%	-6%	18µM*
C#Cc1cccc(Nc2ncnc3cc(OC)c(OCCCCCCC(=O)NO)cc23)c1	6%	.	.	.	.	.	.	.	.	.	.
Cc1c(C(=O)OC2CCCCC2)[nH]c2c1C(=O)CC(c1ccccc1Cl)C2 (stereo not given)	2%	-7%	17%	?	?	6µM*	-19%	?	-19%	-18%	-45%
COc1cc(C(=O)NCC(c2ccco2)S(=O)(=O)c2cccs2)cc(OC)c1OC (stereo not given)	-18%	8%	7%	1%	?	-6%	.	.	.	.	.
O=C(NCc1ccccc1Cl)c1ccc(Nc2nc3ccccc3n3nnnc23)cc1	-8%	4%	-18%	-7%	-18%	18µM*	-5%	-2%	2%	-22%	?
C[C@@H]1CC=CC=CC=CC=C[C@@H](O[C@@H]2O[C@H](C)[C@@H](O)[C@H](N)[C@H]2O)C[C@@H]2O[C@](O)(C[C@@H](O)C[C@@H]3O[C@@H]3C=CC(=O)O1)C[C@H](O)[C@@H]2C(=O)O	16%	.	.	.	.	.	.	.	.	.	.
COc1cc2c(=O)c(C(=O)c3ccc(C)c(C)c3)cn(Cc3ccccc3F)c2cc1OC	-2%	14%	-23%	-17%	-26%	17µM*	0.39µM*	0.48µM*	-16%	-3%	?
CC(C)C[C@@H](C(=O)N[C@H](C(=O)OC1CCCC1)c1ccccc1)[C@H](O)C(=O)NO	8%	.	.	.	.	.	.	.	.	.	.
Cc1ccc(NS(=O)(=O)c2ccc3[nH]c4c(c3c2)CCCC4)cc1N(C)C	-20%	-16%	17%	-17%	?	17µM*	2%	-20%	1%	7%	?
COc1ccc(-c2cc3nc(C)c(CCC(=O)N4CCN(c5cc(C)ccc5C)CC4)c(C)n3n2)c(OC)c1	10%	-15%	0%	-5%	21%	14µM*	?	0%	-5%	-7%	-39%
COc1ccc(F)c(F)c1C(=O)c1cnc(NC2CCN(S(C)(=O)=O)CC2)nc1N	49%	.	.	.	.	.	.	.	.	.	.
CCOc1ccc2nc(NC(=O)c3nc(SC(C)C)ncc3Cl)sc2c1	i	-29%	-13%	-2%	?	18µM*	-6%	-3%	-12%	-21%	?
O=C(NCCSc1c(-c2ccccc2)[nH]c2ccccc12)c1ccc(S(=O)(=O)N2CCOCC2)cc1	-22%	-10%	19%	-17%	-27%	9.5µM*	-14%	-16%	7%	-20%	-9%
Clc1ccc(-c2nnn3c2nc(NCc2ccc4c(c2)OCO4)c2ccccc23)cc1	18%	-13%	0%	-7%	9%	?	.	.	.	.	.
CN1CCc2c(c3ccccc3n2Cc2ccc(C(=O)NO)cc2)C1	-10%	.	.	.	.	.	.	.	.	.	.
Cc1ccc(-c2cn3c(n2)sc2cc(C(=O)NCCCN4CCCCCC4)ccc23)cc1	?	-15%	7%	0%	?	?	.	.	.	.	.
CC1=Nc2cc(C(=O)NC3CCCCC3)ccc2Sc2ccc(Cl)cc21	-5%	19%	40%	?	-6%	6µM*	-4%	0%	2%	-5%	8.7µM*
